# Measurements published in PubChem BioAssay AID1259343 (VanderVen Lab, College of Veterinary Medicine, Cornell …, 2017).
# Among all 6,200 compounds or so, about 2,900 (47%) were called active. Cut-off read from the data, not from the text of the source: active = inhibition above about 50%; inactive = the rest. The set was probably picked from earlier hits. The list shows a part of the results.
# Experiment: Mycobacterium tuberculosis growth inhibition, primary screen (AID 1259343)
# Conditions: inhibition: at 10 µM, active compounds read high; outcome: 10 uM
row,SMILES,inhibition
1,N#Cc1ccc(NC2CCN(c3ncccn3)CC2)cc1C(F)(F)F,26.1% (inactive)
2,c1ccc(Cc2nnc(SCc3cccc4ccccc34)o2)cc1,4.35% (inactive)
3,CC(C)(Cc1c[nH]c2ccc(Cl)cc12)NCCOc1ccccc1OCC1CC1,46.8% (inactive)
4,COc1ccc2c(c1)OC1(O)COc3cc(OC)c(OC)cc3C1=C2 (centres undefined),61.7% (active)
5,COc1ccc(C)cc1CCNC(=O)c1ccsc1,26.8% (inactive)
6,COc1cccc(C(=O)Nc2ccc(Oc3ccc(F)cc3)nc2)c1OC,45% (inactive)
7,COc1ccccc1CNC(=O)C1(S(=O)(=O)c2ccc(Cl)cc2)CCCC1,2.93% (inactive)
8,CC(C)C(C)NC(=O)Nc1nc(-c2ccccc2)ns1 (centres undefined),83.1% (active)
9,CN(C)C(=O)n1nnnc1Cc1ccc(-c2ccccc2)cc1,39.2% (inactive)
10,Cc1cccc2c(=O)[nH]c(Cn3nnn(-c4cccs4)c3=O)nc12,-0.78% (inactive)
11,S=C(Nc1ccc(-n2cnnn2)cc1)NC1CC2CCC1C2 (centres undefined),103% (active)
12,O=C(COc1ccc(F)cc1)NCc1csc(Br)c1,-34.9% (inactive)
13,Cn1c(=NN=C2CCCc3ccccc32)sc2ccccc21,85.9% (active)
14,CCN1C(=O)SC(Nc2ccc(OC)cc2)C1=O (centres undefined),78.9% (active)
15,N#Cc1cc(F)c(NCc2ccc(F)cc2)c(F)c1,69.3% (active)
16,O=C(NS(=O)(=O)c1ccc(Cl)cc1F)c1cccc2cn[nH]c12,22.9% (inactive)
17,N#Cc1nc(NC(=O)C2CC2c2ccc(Br)cc2)[nH]c1C#N (centres undefined),81.5% (active)
18,O=C(c1ccc2ccccc2c1)C1CCCN(S(=O)(=O)Cc2ccccc2)C1 (centres undefined),23.8% (inactive)
19,Fc1ccc(Nc2ccc3ccccc3n2)cc1Cl,22.7% (inactive)
20,O=C(Nc1ccc(Oc2ccccc2F)cc1)C1CCN(C(=O)C2CCCCO2)CC1 (centres undefined),88.7% (active)
21,COc1ccccc1-c1c(C)nn2c(NC(C)c3ccccc3)cc(C)nc12 (centres undefined),5.58% (inactive)
22,O=C(CSc1nnc2ccccn12)Nc1c(Cl)c(Cl)cc(Cl)c1Cl,-1.75% (inactive)
23,c1cc(-c2ccc3c(c2)CCO3)ccc1CNC1CCCC1,75% (active)
24,Nc1nc(-c2cc(F)ccc2F)cs1,77.2% (active)
25,COCCc1noc(C2CC2c2ccc(C)s2)n1 (centres undefined),90.7% (active)

row,SMILES,inhibition
1,Cc1ccc(C)c(N=Nc2c(C)[nH]c3ccccc23)c1,81.8% (active)
2,O=S(=O)(/C=C/c1ccccc1)NC12CC3CC(CC(C3)C1)C2,-12.7% (inactive)
3,CCOc1ccc(C(=O)Nc2cc(C)nn2-c2nc(C)c(C)c(=O)[nH]2)cc1OCC,98.7% (active)
4,CN=c1scc(-c2ccc(F)cc2)n1N=Cc1ccccc1Br,-41.8% (inactive)
5,Oc1c(N=Nc2ccccc2)cc2c3c1CCCN3CCC2,16.8% (inactive)
6,O=c1[nH]c(=S)[nH]nc1-c1ccc(F)c(F)c1,80.3% (active)
7,Brc1ccc(NN=C(N=Nc2nn[nH]n2)c2ccccc2)cc1,29.1% (inactive)
8,CCN(CC(=O)Nc1c(Cl)cccc1Cl)C(=O)CCn1c(=O)oc2cc(Cl)ccc21,-5.97% (inactive)
9,Cc1cc(Cc2c(O)nc(N)[nH]c2=O)ccc1OC(C)C,36.4% (inactive)
10,Clc1ccc(OCCN2CCc3ccccc3C2)cc1,87.5% (active)
11,Cc1nc(-c2ccccn2)[nH]c(=O)c1CC(=O)N1CCc2ccccc2C1,67.7% (active)
12,Cc1ccc(OCc2cc(C(=O)N3CCC(C(=O)c4ccccc4)CC3)no2)cn1,inactive
13,O=C(CCc1n[nH]c(=S)[nH]c1=O)NCc1cccc(C(F)(F)F)c1,-13.8% (inactive)
14,Cc1c(Cl)cccc1Nc1ccccc1C(=O)O,101% (active)
15,O=C(COc1ccc(F)cc1)N1CCOC(COc2cccc(C(F)(F)F)c2)C1 (centres undefined),15.7% (inactive)
16,NC(=S)c1cccc(Br)c1,22.8% (inactive)
17,Cc1ccc(-c2nsc(C(=O)N3CCCC(C)C3)c2N)cc1 (centres undefined),47.8% (inactive)
18,CSc1nsc(SCC2=NNC(=O)c3ccccc3O2)n1,101% (active)
19,O=[N+]([O-])c1cnc2ccc3ccccc3c2c1,96.6% (active)
20,COC(=O)c1ccc(CN(Cc2ccc(C)o2)C2CC2)o1,66.2% (active)
21,Cc1ccc2sc(NNC(=O)c3cc(=O)c4ccccc4o3)nc2c1C,72.2% (active)
22,Nc1cc(S(=O)(=O)Nc2ccc(Br)cc2)ccc1Cl,30% (inactive)
23,C=CCn1c(SCc2c(C)noc2C)nc2sc(C)c(C)c2c1=O,30.8% (inactive)
24,Brc1ccc2nc(CSc3nc4ccccc4s3)cn2c1,inactive
25,CCc1ccc(S(=O)(=O)c2cnc3ccc(C)cc3c2N2CCC3(CC2)OCCO3)cc1,67.2% (active)

row,SMILES,inhibition
1,O=C1NC(=S)SC1=Cc1ccccc1OC(F)F,81.1% (active)
2,Cc1nn(C)c(Cl)c1CNc1ccccc1,5.19% (inactive)
3,Cc1ccc(NC2=C(Cl)C(=O)N(CC(C)C)C2=O)cc1,73.8% (active)
4,CN(Cc1nc2ccccc2c(=O)[nH]1)C(=O)c1cccc(Cl)c1Cl,44.4% (inactive)
5,O=S(=O)(Nc1cccc(Br)c1)c1ccc(Br)s1,97.3% (active)
6,O=C(Nc1cccc(Cl)c1Cl)C1COc2ccccc2O1 (centres undefined),-20.1% (inactive)
7,O=C(C=Cc1cccs1)c1cccs1,15.1% (inactive)
8,CCN=c1scc(-c2ccc(Br)cc2)n1/N=C1\C(=O)N(C)c2ccccc21,20.4% (inactive)
9,O=C(CSc1ncnc2c1nnn2Cc1ccccc1)OCc1ccccc1,-35.2% (inactive)
10,NCC(=O)Nc1ccc(-c2cccc3ccsc23)cc1F,7.93% (inactive)
11,NC(=S)Nc1nc2ccccc2s1,89.5% (active)
12,CCN=c1scc(-c2ccc(C)cc2)n1N=C(C)c1ccc(C)o1,42.6% (inactive)
13,CCC(=O)c1ccc(O)c(CC=C(C)C)c1,20.6% (inactive)
14,O=S(CCCOc1ccc(F)cc1)Cc1ccc(F)cc1Cl (centres undefined),89.6% (active)
15,O=[N+]([O-])c1cccnc1Oc1ccc(Oc2ccccc2)cc1,94.5% (active)
16,CC(NC(=O)CCC1CCCO1)c1ccc(Cl)s1 (centres undefined),21.7% (inactive)
17,CC(=O)Nc1nc(COc2ccc(Cl)cc2Br)cs1,41.2% (inactive)
18,O=S(=O)(CCSc1ccccn1)c1nc2ccccc2s1,101% (active)
19,Cc1ccc(C(=O)NCc2ccc(-c3ccc(O)cc3)cc2)o1,40.6% (inactive)
20,COc1cc(OC)c(OC)cc1C=NNc1ccc(F)cc1F,84.3% (active)
21,c1ccc(-c2nc(-c3ccc4c(c3)OCO4)cs2)cc1,-16.4% (inactive)
22,Cc1cc(=O)[nH]c(-n2nc(C3CC3)cc2NC(=O)c2ccccc2Cl)n1,101% (active)
23,COc1cccc(-c2ccccc2NC(=O)C2CCN(CC3CCCCC3)CC2)c1,89.8% (active)
24,COc1ccc(-c2c(C)noc2-c2ccc(OC)cc2O)cc1,16.2% (inactive)
25,O=C(Cc1cc(-c2cc3ccccc3o2)on1)NCc1cccs1,28.1% (inactive)

row,SMILES,inhibition
1,O=C(Nc1ccc(Br)cc1)c1cc(Br)cc(Br)c1O,101% (active)
2,Cc1nn2c(-c3ccccc3Cl)cc(C(=O)O)nc2c1-c1ccccc1,71.1% (active)
3,O=C(NC1CC1c1ccccc1)C1(c2ccccc2)CCC1 (centres undefined),38.3% (inactive)
4,Cc1cc(=O)[nH]c(-n2nc(C)cc2NC(=O)c2cc(C(F)(F)F)cc(C(F)(F)F)c2)n1,98.3% (active)
5,CNc1ccc(C(=O)N2CCOC(COc3ccc(Cl)c(C)c3)C2)cc1 (centres undefined),53% (active)
6,CCCS(=O)(=O)Oc1ccc([N+](=O)[O-])cc1-c1nc2ccccc2o1,99.4% (active)
7,COc1cc(C)c2c(=O)cc(-c3ccccc3)oc2c1,47.7% (inactive)
8,O=S(=O)(Nc1ccc(Br)cc1F)c1cccs1,31.8% (inactive)
9,O=C1/C(=C/c2cccs2)C(c2cccs2)Oc2ccccc21 (centres undefined),33% (inactive)
10,CCCOc1ccc(F)cc1-c1cc(C(=O)NC2CCCCC2)[nH]n1,28% (inactive)
11,CCN(CC)CCN(C(=O)c1ccnn1CC)c1nc2c(C)c(Cl)ccc2s1,38.3% (inactive)
12,Cc1sc2nc(-c3cccnc3)nc(NC(C)C(C)C)c2c1C (centres undefined),-13.7% (inactive)
13,NC(=O)C1CN(C2CCCCc3ccccc32)CCO1 (centres undefined),49.4% (inactive)
14,CC(C)(C)C(=O)NC(=S)NCc1ccccc1,87% (active)
15,CC(Oc1ccc(Cl)cc1Cl)c1nc(-c2ccncc2)no1 (centres undefined),43.3% (inactive)
16,CC(Oc1ccc(C(N)=O)cc1)C(=O)c1ccc(Br)cc1 (centres undefined),71.9% (active)
17,Cc1cc(C)cc(NC(=O)COc2coc(CN3CCc4ccccc43)cc2=O)c1,69.1% (active)
18,c1ccc2c(c1)CCC(=NNc1nc3ccccc3s1)C2,48.5% (inactive)
19,CN(Cc1cccc(C(=O)Nc2cn(C)nn2)c1)CC1Cc2ccccc2O1 (centres undefined),86.5% (active)
20,Nc1nnc(Sc2ncc([N+](=O)[O-])s2)s1,102% (active)
21,Cc1cccc2sc(N(Cc3ccccc3)C(=O)c3ccno3)nc12,35.8% (inactive)
22,O=S(=O)(Nc1cc(Cl)ccc1F)c1cc(Cl)ccc1Cl,28.1% (inactive)
23,CN(Cc1ccccc1)C(=O)NCCc1ccc2c(c1)CCO2,66.7% (active)
24,O=C(O)c1cc(Br)c2ccccc2c1O,96% (active)
